Sampled rows, rich in hits. Any-hit rate of the full collection: about 1.8%.
GSIS activator: GLuc luminescence reporter in INS-1E cells, primary screen for activators of glucose-dependent secretion of insulin. activation, % at 16.6 µM. INS-1E GLuc reporter insulin secretion, 2-3 h. actives 0.61% (n = 370,000);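 active means lowest replicate activation of at least 40%, so every replicate reaches that level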;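 further: 0% = median of neutral control wells and 100% = median of IBMX positive control wells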
CendR NRP1 mod: modulators of CendR peptide binding to human neuropilin-1; O14786; actives 0.85% (n = 360,000); FAM-RPARPAR peptide binding to NRP-1, fluorescence polarization; AID 602438; inhibition, % at 25 µM;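 active means inhibition or corrected inhibition above about 18%, plus a signal ratio from 0.5 to 1.5, limit read from the data, passing the limit was not always enough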
ARNT TACC3 PPI: ARNT/TACC3 interaction disruption. Q9Y6A5. AlphaScreen His-ARNT PAS-B/GST-TACC3 binding, luminescence; TACC3 fragment carries E629A point mutation. inhibition, % at 9.99 µM. actives 0.66% (n = 390,000). AID 623870;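 active means mean inhibition of replicates at least 50% and at least half of replicates each reaching 50%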;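 further: 0% = complete ARNT plus TACC3 wells and 100% = ARNT alone without TACC3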
ABCB6 inh 2: human ABCB6 transporter inhibition; fluorescence ratio to DMSO, % at 10 µM; Q9NP58; AID 602162; K562-ABCB6 porphyrin accumulation, flow cytometry, 1 h; stronger effect = lower value; actives 0.19% (n = 360,000);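 active means fluorescence ratio to DMSO below 75%, the collection mean minus 3 SD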;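 further: signal is porphyrin accumulated inside mitochondria; 100% equals median channel fluorescence of DMSO control wells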
iPSC survival up: enhancers of human iPSC single-cell survival; hiPSC single-cell survival, ATPlite luminescence; 100% = ROCK inhibitor wells, 0% = DMSO; survival enhancement, % at 20 µM; actives 0.044% (n = 360,000); in the data active means survival enhancement above about 18%;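 further: cells exposed to compounds for 16 hours before the ATP read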
ARNT Alpha ctr-1: counter-screen for ARNT/TACC3 inhibitors: AlphaScreen artifacts. actives 50% (n = 1,200). AID 651705. shares compounds with ARNT TACC3 PPI. His-ARNT PASB-GST AlphaScreen artifact counter-screen, luminescence. AC50, µM (top dose mostly 68 µM), inactives show top-dose activity change, negative = signal decrease;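 active means every separate test run was called active for a drop in luminescence, with AC50 within twice the top valid dose, actives reach about 71 µM in these data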
ARNT Alpha ctr-2: counter-screen for ARNT-TACC3 inhibitors: AlphaScreen artifacts; shares compounds with ARNT TACC3 PPI; Dual-tagged His-ARNT PASB-GST AlphaScreen artifact counter-screen; AC50, µM; actives 70% (n = 45); AID 720564;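 active means luminescence drop, with half-maximal potency fitted within twice the sample's top valid dose, cut at about 70 µM in these data; inactive means the rest, including signal moving the wrong way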
* = called active by the depositor; . = no result given; + = active, no number; [ ] = another dose, or the depositor's remark.

SMILES | GSIS activator | CendR NRP1 mod | ARNT TACC3 PPI | ABCB6 inh 2 | iPSC survival up | ARNT Alpha ctr-1 | others
NC(=O)C1CCN(c2nc(-c3ccccc3Br)cs2)CC1 | -14 | . | . | . | . | .
CNC[C@H]1OCCCC[C@@H](C)Oc2ccc(NS(=O)(=O)c3ccccc3)cc2C(=O)N([C@@H](C)CO)C[C@@H]1C | 20 | . | -6 | . | . | .
CC1OC(CC(=O)O)CC2=C1C(=O)c1c(O)cccc1C2=O (stereo not given) | 72* | 35* | 33* | 85 | -1 | -17%
COCC#Cc1cnc2c(c1)C(=O)N([C@@H](C)CO)C[C@H](C)[C@H](CN(C)Cc1ccc(-c3ccccc3)cc1)O2 | -19 | . | . | . | . | .
O=C1C=C(O)c2cccc(O)c2C1=O | . | 24 | 52* | 101 | -1 | -8%
Cc1ccc(CN2C(=O)CCC2(C)c2nnnn2-c2c(C)cccc2C)cc1 (stereo not given) | -29 | 7 | . | 102 | 0 | .
Cc1[nH][nH]c(=O)c1C(c1ccc(-c2ccccc2C(=O)O)o1)c1c(C)[nH][nH]c1=O | -1 | 3 | 54* | 94 | 1 | -12%
CC(=Nc1ccccc1)C1=C(O)C(Cc2ccccc2)NC1=O (stereo not given) | 7 | -3 | -3 | 97 | -1 | .
C#CCOCCOCCOCCNc1nc(N2CCN(C(=O)C(Cc3ccc(O)cc3)n3cc(C(N)C(C)CC)nn3)CC2)nc(N2CCN(C(=O)C(Cc3ccc(O)cc3)n3cc(C(N)C(C)CC)nn3)CC2)n1 (stereo not given) | -15 | 9 | 17 | 102 | 0 | .
COc1ccc(NC(=O)CSc2n[nH]c(-c3ccccn3)n2)cc1 | 10 | -1 | 58* | 94 | 0 | 6.9µM*
O=C1CCC(OCc2ccccc2)CCN1CC[C@@H](Sc1ccccc1)c1ccccc1 (stereo not given in full) | -16 | -6 | . | 95 | 0 | .
Cc1cc(=O)n(-c2ccc(O)cc2)[nH]1 | . | 8 | 15* | 120 | -1 | -10%
CC(C)(C)C1=CC(=Nc2ccccc2N)C=C(C(C)(C)C)C1=O | 3 | 7 | 54* | 97 | -2 | 1.5µM*
COc1ccc(S(=O)(=O)Nc2cccc3ccc(O)cc23)cc1 | -22 | 4 | -5 | 102 | 0 | .
CC1=NN(c2ccccc2)C(=O)/C1=C\c1cn(-c2ccccc2)nc1C | 4 | 3 | -3 | 92 | 8 | .
Cc1ccc(Nc2nc(-c3ccccn3)nnc2-c2ccccc2)cn1 | . | . | . | . | . | 0.42µM*
COc1ccc([N+](=O)[O-])cc1/C=N/NC(=O)CNC(=O)c1cccc(F)c1 | . | 2 | 51* | 96 | 2 | -12%
CC(C)C(=O)Nc1ccc2c(c1)C(=O)N(C)[C@H]1CC[C@@H](CC(=O)NCc3ccc(F)cc3)O[C@@H]1CO2 | 6 | . | -7 | . | . | .
Cc1noc(C)c1S(=O)(=O)N1[C@@H]2CNC[C@H]1C2c1ccc(-c2cccc(F)c2)cc1 (stereo not given in full) | -7 | . | . | . | . | .
O=C(N/N=C\c1c(O)ccc2ccccc12)c1ccc(O)cc1 | 4 | -9 | 9 | 97 | 0 | .
O=C(COc1ccc([N+](=O)[O-])cc1)Nc1nc(-c2ccccn2)cs1 | 28 | -24 | 63* | 99 | 0 | 48µM*
Cc1ccc2ccc3cccnc3c2n1 | 19 | -6 | 74* | 100 | 0 | 51µM*
Cc1ccc(C(=O)Nc2nc(-c3ccccn3)cs2)o1 | -16 | -1 | 60* | 101 | 0 | 23µM* | ARNT Alpha ctr-2=9.9*
Cc1[nH][nH]c(=O)c1C(c1ccc(O)c(Br)c1)c1c(C)[nH][nH]c1=O | -9 | 12 | 33* | 86 | 0 | -34%
COC(=O)C1=COC(C)C2CN3CCc4c([nH]c5cc(OC)c(OC)cc45)C3CC12 (stereo not given) | 3 | 144 | 63* | 121 | -1 | 71µM*
SMILES | GSIS activator | CendR NRP1 mod | ARNT TACC3 PPI | ABCB6 inh 2 | iPSC survival up | ARNT Alpha ctr-1 | others
O=C1C=C(c2ccc3[nH]ccc3c2)CCC1 | 25 | 1 | . | 98 | 2 | .
COc1ccc(Nc2nc(N)nc(CN(C)C3CCCCC3)n2)cc1 | . | -3 | 56* | 96 | 6 | -10%
O=C(c1ccc(F)cc1)N1CCN(c2ncccn2)CC1 | . | 10 | 30 | 97 | 1 | .
CC(=O)N(C)C1=C(O)c2ccccc2C(=O)C1=O | . | -5 | 11* | 93 | -4 | 5%
O=C(NC(C(=O)O)c1ccccc1)c1ccccc1 (stereo not given) | 19 | 6 | -25 | 98 | 0 | .
Cc1nc(S/C(=C/c2ccc(-c3ccc(C(=O)O)cc3)o2)C(=O)O)n[nH]1 | -14 | -89 | 18 | 97 | -1 | .
Cc1[nH]cnc1CN1CCc2c(c3ccccc3n2C)C1=O | . | 17 | 28* | 100 | 2 | -8%
O=C(CSc1n[nH]c(=O)[nH]c1=O)N/N=C/c1ccccc1O | 37 | -16 | 52* | 89 | 3 | -27%
CCOC(=O)c1cnc(Nc2nc3ccccc3o2)nc1CN1CCN(C)CC1 | . | -16 | 55* | 102 | -1 | 41µM*
c1ccc(-c2ccc(SCc3cccnc3)nn2)nc1 | 6 | -6 | 58* | 102 | 0 | 14µM*
Cc1sc2ncnc(N/N=C/c3ccc(O)cc3)c2c1C | -11 | 4 | 41 | 98 | 0 | .
Cc1ccc(-c2nc(C)sc2CC(=O)NCc2ccco2)cc1 | . | -39 | + | 103 | 3 | -12%
Cc1ccc2[nH]c3c(c2c1)CCCC3NCCO (stereo not given) | 8 | 5 | 43* | 97 | 0 | -22%
C[C@@H]1CCCCO[C@H](CN(C)C(=O)c2ccncc2)[C@@H](C)CN([C@@H](C)CO)C(=O)c2cc(NC(=O)Cc3ccccc3)ccc2O1 | 22 | . | -8 | . | . | .
O=C(NC[C@H]1[C@@H](c2ccccc2)[C@@H](CO)N1Cc1ccccn1)C1CCC1 | 9 | . | 56* | . | . | 70µM*
COc1cccc(CNCc2ccc(OC)c3ccccc23)c1OC | -8 | 7 | 9 | 108 | -1 | .
C[C@H]1CN([C@@H](C)CO)C(=O)c2cc(NC(=O)CCN3CCOCC3)ccc2O[C@H]1CN(C)S(=O)(=O)c1ccc(Cl)cc1 | -1 | . | -10 | . | . | .
c1ccc(-c2cnc(Nc3nc(-c4ccccn4)nnc3-c3ccccc3)s2)cc1 | . | . | . | . | . | 2.6µM*

Source: PubChem
